PubChem BioAssay
Activity calls are given as the source filed them.

Assays:
[1] = system: PRMT1 (protein arginine N-methyltransferase 1); assay: PRMT1 binders on small-molecule microarrays, primary screen, biochemical, small-molecule microarray, 635 nm fluorescence (AID 1088); conditions: small-molecule microarray binding, higher = more signal;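 also: binding of Prmt1 protein to compounds spotted on small-molecule microarray slides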
[2] = yeast growth modulation, basal conditions, primary screen, YJM789 clinical isolate, OD600, 24 h (AID 1089);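 also: growth of clinical yeast isolate S. cerevisiae YJM 789 seeded 1000 cells per well; test concentration not given here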; conditions: S. cerevisiae YJM789 growth, higher = more signal, called active from +8 up or from −8 down
[3] = fission yeast growth modulation, primary screen, strain 972, OD600, 24 h, no modulator (AID 1090);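 also: basal condition with compound alone and no growth modifier present; test concentration not given here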; conditions: S. pombe 972 growth, higher = more signal, called active from +8 up or from −8 down
[4] = S. cerevisiae growth modulation with rapamycin, primary screen, strain BY4716, OD600, 96 h (AID 1091); conditions: higher = more signal, called active from +8 up or from −8 down; also: test concentration not given here
[5] = molecular target: Torsin-1A-interacting protein 2 (Homo sapiens) (UniProt Q8NFQ8); assay: LULL1 binders on small-molecule microarray, primary screen, cell lysate, human LULL1 lysate, 635/667 nm fluorescence (AID 1092); conditions: hLULL1 lysate binding, 635 nm fluorescence, higher = more signal;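 also: probe is lysate of COS7 cells overexpressing human LULL1; score merges per-feature 667 nm fluorescence with signal-to-noise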
[6] = E. coli growth modulation, two-sided OD650, primary screen, E. coli filamentation project, strain DRC41, 24 h (AID 1093); conditions: OD650, 24 h, higher = more signal, called active from +8 up or from −8 down;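 also: MC1000 strain lacking acrAB efflux and sulA so SOS filamentation is blocked; test concentration not given here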
[7] = small-molecule microarray binders of probe aLefty2, primary screen, biochemical, biotinylated probe, 635/667 nm fluorescence (AID 1094); conditions: higher = more signal;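 also: score merges spot fluorescence near 667 nm with spot signal-to-noise ratio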
[8] = system: Noggin (protein binding on small-molecule microarray); assay: Noggin binders on small-molecule microarray, primary screen, biochemical, 635/667 nm fluorescence (AID 1095); conditions: 635 nm fluorescence, higher = more signal;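 also: score merges 667 nm feature fluorescence with signal to noise over triplicate slides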
[9] = molecular target: Neurogenic locus notch homolog protein 3 (Homo sapiens) (UniProt Q9UM47); assay: NOTCH3 binders on small-molecule microarray, primary screen, biochemical, 635/667 nm fluorescence (AID 1096); conditions: NOTCH3 binding, 635 nm fluorescence, higher = more signal
[10] = small-molecule microarray binders of probe aEGFR, primary screen, biochemical, biotinylated probe, 635/667 nm fluorescence (AID 1097); conditions: higher = more signal;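 also: probe is a biotinylated anti-EGFR antibody binding compounds printed on slides; score combines fluorescence near 667 nm and signal to noise of each spot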
[11] = system: Plasmodium falciparum Sir2 (PF13_0152, Sir2A); assay: pfSir2 binders on small-molecule microarrays, primary screen, biochemical, small-molecule microarray, 635 nm fluorescence (AID 1098); conditions: small-molecule microarray binding, fluorescence 635 nm; higher = more signal;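 also: score merges spot fluorescence intensity with its signal-to-noise ratio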
[12] = small-molecule microarray binders of probe aDKK1, primary screen, biochemical, biotinylated probe, 635/667 nm fluorescence (AID 1099); conditions: higher = more signal;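 also: score merges 667nm spot fluorescence with signal to noise across triplicate slides; reference of the scale not given here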
[13] = small-molecule microarray binders of probe aCHRDL2, primary screen, biochemical, biotinylated probe, 635/667 nm fluorescence (AID 1100); conditions: higher = more signal
[14] = splicing luciferase reporter signal modulators, primary screen, spliceosome inhibition project, cell-based, HEK293, splice +/- reporter (AID 1101); conditions: luminescence, 24 h, higher = more signal, called active from +8 up or from −8 down;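 also: HEK293 cells carrying a splicing-competent luciferase reporter gene; test concentration not given here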
[15] = molecular target: Fibroblast growth factor 10 (Homo sapiens) (UniProt O15520); assay: FGF10 binders on small-molecule microarrays, primary screen, biochemical, small-molecule microarray, 635 nm fluorescence (AID 1102); conditions: FGF10 binding, fluorescence 635 nm, higher = more signal
[16] = system: glycogen synthase kinase-3 (GSK3A per assay name; protocol says GSK3B); assay: GSK3 binders on small-molecule microarrays, primary screen, biochemical, small-molecule microarray, 635 nm fluorescence, GSK3A (AID 1103); conditions: small-molecule microarray binding, fluorescence 635 nm; higher = more signal; also: the record names both GSK3A and GSK3B
[17] = molecular target: Epidermal growth factor receptor (Homo sapiens) (UniProt P00533); assay: EGFR binders on small-molecule microarrays, primary screen, biochemical, small-molecule microarray, 635 nm fluorescence (AID 1104); conditions: EGFR binding, higher = more signal;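 also: score merges 667 nm emission intensity with spot signal to noise over triplicate slides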
[18] = molecular target: Follistatin-related protein 3 (Homo sapiens) (UniProt O95633); assay: FSTL3 binders on small-molecule microarrays, primary screen, biochemical, small-molecule microarray, 635 nm fluorescence (AID 1105); conditions: FSTL3 binding, higher = more signal;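 also: score merges emission near 667 nm and signal to noise per printed spot across three slides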
[19] = molecular target: Dickkopf-related protein 1 (Homo sapiens) (UniProt O94907); assay: DKK1 binders on small-molecule microarrays, primary screen, biochemical, small-molecule microarray, 635 nm fluorescence scan (AID 1106); conditions: DKK1 binding, higher = more signal;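 also: score merges emission near 667 nm with signal to noise over three replicate slides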
[20] = system: Inhibin beta A chain (activin A); assay: INHBA (activin A) binders on microarrays, primary screen, biochemical, small-molecule microarray, 635 nm fluorescence scan (AID 1107); conditions: small-molecule microarray binding, higher = more signal;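 also: mouse activin A protein probed at 4.33 µg/mL on printed slides; score merges bound-protein fluorescence near 667 nm with spot signal-to-noise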

Chain of Neurogenic locus notch homolog protein 3 (Homo sapiens) (Q9UM47 whole entry, looked up): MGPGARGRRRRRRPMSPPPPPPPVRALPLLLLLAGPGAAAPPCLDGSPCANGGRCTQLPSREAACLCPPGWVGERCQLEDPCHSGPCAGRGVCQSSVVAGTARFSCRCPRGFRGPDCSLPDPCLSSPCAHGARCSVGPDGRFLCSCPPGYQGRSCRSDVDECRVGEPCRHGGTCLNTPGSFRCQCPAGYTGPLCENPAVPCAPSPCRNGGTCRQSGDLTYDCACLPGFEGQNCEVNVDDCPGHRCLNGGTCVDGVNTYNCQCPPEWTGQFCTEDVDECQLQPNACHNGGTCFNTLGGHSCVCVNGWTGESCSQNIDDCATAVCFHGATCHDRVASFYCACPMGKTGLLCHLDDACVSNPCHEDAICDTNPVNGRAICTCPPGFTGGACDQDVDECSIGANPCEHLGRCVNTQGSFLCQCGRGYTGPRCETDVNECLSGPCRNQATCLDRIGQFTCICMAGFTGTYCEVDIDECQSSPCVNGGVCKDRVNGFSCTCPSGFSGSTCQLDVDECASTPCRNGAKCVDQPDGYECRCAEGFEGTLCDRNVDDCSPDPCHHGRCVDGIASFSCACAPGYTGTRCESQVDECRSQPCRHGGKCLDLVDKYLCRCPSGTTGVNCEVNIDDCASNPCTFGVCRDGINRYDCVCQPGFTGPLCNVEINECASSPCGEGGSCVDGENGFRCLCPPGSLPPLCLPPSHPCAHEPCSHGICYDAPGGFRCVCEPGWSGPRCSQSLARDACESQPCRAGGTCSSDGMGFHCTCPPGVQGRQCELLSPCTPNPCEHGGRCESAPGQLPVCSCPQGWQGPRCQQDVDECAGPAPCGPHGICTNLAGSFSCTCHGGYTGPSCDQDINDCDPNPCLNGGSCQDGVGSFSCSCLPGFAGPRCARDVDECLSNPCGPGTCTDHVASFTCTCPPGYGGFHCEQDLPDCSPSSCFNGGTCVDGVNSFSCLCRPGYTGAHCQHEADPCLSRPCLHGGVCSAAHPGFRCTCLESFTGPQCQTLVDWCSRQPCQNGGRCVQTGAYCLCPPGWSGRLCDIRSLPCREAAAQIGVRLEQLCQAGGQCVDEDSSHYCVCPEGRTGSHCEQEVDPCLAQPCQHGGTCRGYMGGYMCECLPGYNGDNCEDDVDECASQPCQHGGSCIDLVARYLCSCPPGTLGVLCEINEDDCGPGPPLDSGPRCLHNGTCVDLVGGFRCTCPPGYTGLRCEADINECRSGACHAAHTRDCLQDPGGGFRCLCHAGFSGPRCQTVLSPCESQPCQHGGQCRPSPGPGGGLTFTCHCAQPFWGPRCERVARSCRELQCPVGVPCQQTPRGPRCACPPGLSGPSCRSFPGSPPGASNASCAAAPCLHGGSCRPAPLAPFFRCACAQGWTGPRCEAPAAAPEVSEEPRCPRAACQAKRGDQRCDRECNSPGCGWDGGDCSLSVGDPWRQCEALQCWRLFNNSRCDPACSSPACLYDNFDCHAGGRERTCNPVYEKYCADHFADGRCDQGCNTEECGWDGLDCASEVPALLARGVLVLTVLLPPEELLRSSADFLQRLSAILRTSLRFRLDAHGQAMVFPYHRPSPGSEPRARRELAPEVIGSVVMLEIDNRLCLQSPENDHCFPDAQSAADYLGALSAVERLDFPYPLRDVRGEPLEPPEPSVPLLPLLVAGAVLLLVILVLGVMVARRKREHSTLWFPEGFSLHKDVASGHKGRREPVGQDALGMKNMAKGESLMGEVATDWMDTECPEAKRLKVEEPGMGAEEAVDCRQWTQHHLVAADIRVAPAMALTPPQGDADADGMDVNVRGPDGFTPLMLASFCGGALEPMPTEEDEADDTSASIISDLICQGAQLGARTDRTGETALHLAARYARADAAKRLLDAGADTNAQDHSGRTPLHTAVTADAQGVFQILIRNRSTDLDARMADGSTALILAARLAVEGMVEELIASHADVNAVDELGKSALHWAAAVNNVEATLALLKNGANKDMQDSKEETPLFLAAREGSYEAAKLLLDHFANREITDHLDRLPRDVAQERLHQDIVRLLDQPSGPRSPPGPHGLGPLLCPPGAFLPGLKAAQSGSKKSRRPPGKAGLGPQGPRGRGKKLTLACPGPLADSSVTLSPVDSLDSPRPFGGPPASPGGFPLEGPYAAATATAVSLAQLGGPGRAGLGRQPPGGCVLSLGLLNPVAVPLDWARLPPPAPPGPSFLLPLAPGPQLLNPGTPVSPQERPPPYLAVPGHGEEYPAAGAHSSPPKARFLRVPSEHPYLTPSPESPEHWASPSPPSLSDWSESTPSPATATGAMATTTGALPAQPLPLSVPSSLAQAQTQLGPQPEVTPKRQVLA
Chain of Follistatin-related protein 3 (Homo sapiens) (O95633 whole entry, looked up): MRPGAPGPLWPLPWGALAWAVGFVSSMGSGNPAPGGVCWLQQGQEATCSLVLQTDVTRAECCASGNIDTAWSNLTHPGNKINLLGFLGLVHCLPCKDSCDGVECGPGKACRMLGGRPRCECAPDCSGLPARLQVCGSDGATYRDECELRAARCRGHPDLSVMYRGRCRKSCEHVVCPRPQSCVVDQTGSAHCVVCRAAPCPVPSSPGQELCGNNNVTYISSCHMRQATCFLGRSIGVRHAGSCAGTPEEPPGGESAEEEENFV
Chain of Fibroblast growth factor 10 (Homo sapiens) (O15520 whole entry, looked up): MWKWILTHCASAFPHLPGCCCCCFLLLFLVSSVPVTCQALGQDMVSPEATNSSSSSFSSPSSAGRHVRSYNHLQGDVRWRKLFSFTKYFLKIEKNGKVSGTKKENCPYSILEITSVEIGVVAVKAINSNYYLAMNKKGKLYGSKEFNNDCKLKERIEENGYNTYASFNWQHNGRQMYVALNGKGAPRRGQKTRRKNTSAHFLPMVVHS
Chain of Epidermal growth factor receptor (Homo sapiens) (P00533 whole entry, looked up): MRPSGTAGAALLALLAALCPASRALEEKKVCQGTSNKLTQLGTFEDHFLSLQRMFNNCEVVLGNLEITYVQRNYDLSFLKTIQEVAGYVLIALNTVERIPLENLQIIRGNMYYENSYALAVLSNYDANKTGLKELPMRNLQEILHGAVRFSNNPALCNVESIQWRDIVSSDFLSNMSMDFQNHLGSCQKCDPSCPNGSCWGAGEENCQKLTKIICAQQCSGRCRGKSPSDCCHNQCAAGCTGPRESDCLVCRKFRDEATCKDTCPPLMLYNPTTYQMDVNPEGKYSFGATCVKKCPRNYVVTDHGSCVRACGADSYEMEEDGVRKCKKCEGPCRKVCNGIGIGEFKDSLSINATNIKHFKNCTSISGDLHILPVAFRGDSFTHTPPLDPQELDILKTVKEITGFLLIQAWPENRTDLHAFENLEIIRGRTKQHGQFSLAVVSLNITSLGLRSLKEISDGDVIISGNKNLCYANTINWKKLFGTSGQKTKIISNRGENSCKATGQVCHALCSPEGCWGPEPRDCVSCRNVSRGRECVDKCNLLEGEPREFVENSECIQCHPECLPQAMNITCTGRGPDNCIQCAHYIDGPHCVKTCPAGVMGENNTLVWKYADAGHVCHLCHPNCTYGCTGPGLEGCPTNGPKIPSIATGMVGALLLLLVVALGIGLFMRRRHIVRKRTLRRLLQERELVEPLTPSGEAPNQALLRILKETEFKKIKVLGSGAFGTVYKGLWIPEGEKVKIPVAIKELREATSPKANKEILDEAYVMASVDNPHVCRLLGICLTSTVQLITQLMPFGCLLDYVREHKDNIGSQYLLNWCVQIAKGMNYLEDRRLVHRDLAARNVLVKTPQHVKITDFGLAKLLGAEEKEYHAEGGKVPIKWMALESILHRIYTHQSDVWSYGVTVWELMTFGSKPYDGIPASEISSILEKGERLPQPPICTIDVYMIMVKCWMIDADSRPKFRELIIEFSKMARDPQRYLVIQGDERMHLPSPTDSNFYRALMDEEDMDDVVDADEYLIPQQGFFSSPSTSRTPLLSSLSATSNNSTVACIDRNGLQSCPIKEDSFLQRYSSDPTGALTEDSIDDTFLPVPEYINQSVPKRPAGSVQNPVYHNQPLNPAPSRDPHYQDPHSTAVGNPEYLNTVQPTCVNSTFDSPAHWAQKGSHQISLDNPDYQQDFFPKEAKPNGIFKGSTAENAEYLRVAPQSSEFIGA
Chain of Torsin-1A-interacting protein 2 (Homo sapiens) (Q8NFQ8 whole entry, looked up): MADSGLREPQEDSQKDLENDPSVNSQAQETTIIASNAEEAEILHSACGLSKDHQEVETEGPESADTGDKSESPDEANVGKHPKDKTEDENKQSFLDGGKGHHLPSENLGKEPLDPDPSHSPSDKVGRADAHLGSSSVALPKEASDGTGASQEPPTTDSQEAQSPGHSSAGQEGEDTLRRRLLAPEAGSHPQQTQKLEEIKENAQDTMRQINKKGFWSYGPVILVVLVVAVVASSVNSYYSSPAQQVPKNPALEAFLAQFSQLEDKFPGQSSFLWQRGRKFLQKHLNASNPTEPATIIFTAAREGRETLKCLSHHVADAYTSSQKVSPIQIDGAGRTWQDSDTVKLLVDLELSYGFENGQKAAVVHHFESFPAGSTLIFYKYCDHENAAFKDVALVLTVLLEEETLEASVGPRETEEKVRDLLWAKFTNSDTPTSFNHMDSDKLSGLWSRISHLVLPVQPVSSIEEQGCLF
Chain of Dickkopf-related protein 1 (Homo sapiens) (O94907 whole entry, looked up): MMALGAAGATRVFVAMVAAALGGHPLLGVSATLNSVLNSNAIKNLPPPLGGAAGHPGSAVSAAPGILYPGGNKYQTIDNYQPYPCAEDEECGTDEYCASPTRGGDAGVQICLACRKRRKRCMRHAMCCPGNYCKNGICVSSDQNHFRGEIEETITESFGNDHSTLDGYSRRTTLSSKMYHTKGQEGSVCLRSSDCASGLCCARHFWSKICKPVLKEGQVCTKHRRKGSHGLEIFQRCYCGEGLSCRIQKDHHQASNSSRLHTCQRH

Row | Compound | composite z-score [1] | z-score [2] | z-score [3] | z-score [4] | composite z-score [5] | z-score [6] | composite z-score [7] | composite z-score [8] | composite z-score [9] | composite z-score [10] | composite z-score [11] | composite z-score [12] | composite z-score [13] | z-score [14] | composite z-score [15] | composite z-score [16] | composite z-score [17] | composite z-score [18] | composite z-score [19] | composite z-score [20]
1 | CC(C)CNC(=O)[C@@H]1c2ccccc2C(=O)N(CC23CC4CC(CC(C4)C2)C3)[C@H]1c1ccc(CO)cc1 | 0.797 | -0.998 (inactive) | -1.88 (inactive) | -0.243 (inactive) | 2.69 | -0.109 (inactive) | -0.121 | 0.264 | 0.953 | -0.146 | 0.248 | 0.031 | 0.446 | -1.46 (inactive) | 0.124 | 1.02 | 0.0591 | 0.777 | -0.0314 | 0.471
2 | COCCOC(=O)N1C(=O)[C@@]2(c3cc(C#CCCO)ccc31)[C@H](C(=O)N1CCN(c3ncccn3)CC1)[C@H]1C(=O)O[C@H](c3ccccc3)[C@H](c3ccccc3)N1[C@@H]2c1ccc(O)cc1 | 1.54 | 0.114 (inactive) | -0.161 (inactive) | 1.63 (inactive) | 2.04 | 1.49 (inactive) | -0.299 | 0.865 | 0.945 | -0.219 | 1.3 | -0.499 | -0.345 | 0.894 (inactive) | 1.16 | 1.01 | 0.368 | 0.698 | -0.0017 | -0.242
3 | [N-]=[N+]=NCc1ccccc1C[C@]1(C(=O)O)COC(c2ccc(OCCCO)cc2)=N1 | -0.486 | 0.493 (inactive) | 0.612 (inactive) | -0.0738 (inactive) | -0.0986 | 0.398 (inactive) | -0.0252 | -0.389 | -0.614 | -0.0702 | 0.991 | 0.261 | 1.12 | 0.544 (inactive) | -0.472 | -1.19 | -0.756 | -0.757 | -1.27 | 0.616
4 | Cc1ccc(S(=O)(=O)N2[C@@H](c3ccccc3)C(C(=O)O)=CC[C@H]2c2ccc(C#N)cc2)cc1 | 1.21 | -0.143 (inactive) | 0.612 (inactive) | -0.371 (inactive) | 3.39 | -1.5 (inactive) | -0.003 | -0.495 | 0.721 | -0.0238 | 1.16 | 0.543 | 0.864 | -0.0152 (inactive) | 0.888 | 0.379 | 0.0164 | 0.273 | -0.522 | 0.667
5 | C#CCN=C(N)N | 0.21 | -0.303 (inactive) | -0.349 (inactive) | -0.247 (inactive) | 0.737 | -0.291 (inactive) | -0.18 | 0.759 | 0.562 | 0.0768 | 0.271 | 0.0623 | -0.534 | 0.422 (inactive) | 0.528 | 0.605 | 0.527 | 0.918 | 0.861 | 0.548
6 | C=CCOC(=O)[C@H]1[C@@H]2C(=O)O[C@@H](c3ccccc3)[C@@H](c3ccccc3)N2[C@@H](c2ccc(OCCOC(=O)[C@@H]3C[C@@H]4C(=O)N[C@@H](Cc5ccccc5)C(=O)N4[C@@H]3c3ccc(O)cc3)cc2)[C@]12C(=O)Nc1ccccc12 | 1.55 | 0.455 (inactive) | -0.113 (inactive) | 3.75 (inactive) | 2.13 | 0.0664 (inactive) | -0.151 | 1.65 | 0.758 | -0.0929 | 1.34 | -0.271 | -0.25 | 0.878 (inactive) | 1.18 | 1.29 | 0.328 | 0.953 | 0.973 | -0.0812
